Results published in PubChem BioAssay AID630 (Emory University Molecular Libraries Screening Center, 2007).
Screen size: about 88,000 compounds; about 260 (0.3%) were called active.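 The calls were made as follows: active = compounds that reduce the energy-transfer binding signal between the protein and its labelled peptide by more than half; inactive = the rest.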 The full list was thinned out, with actives kept by preference.

These compounds were tested against Mothers against decapentaplegic homolog 3 (Homo sapiens) (UniProt P84022) (assay: blockers of Smad3 binding to FoxH1 – biochemical, TR-FRET, primary screen (AID 630;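 also: 0% = Smad3 plus labelled peptide maximal FRET and 100% = peptide-only background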)). Settings: TR-FRET Smad3/Dy647-FoxH1 peptide binding, europium anti-His; at 25 µM; active compounds read high.
Sequence of Mothers against decapentaplegic homolog 3 (Homo sapiens) (P84022 whole entry, looked up): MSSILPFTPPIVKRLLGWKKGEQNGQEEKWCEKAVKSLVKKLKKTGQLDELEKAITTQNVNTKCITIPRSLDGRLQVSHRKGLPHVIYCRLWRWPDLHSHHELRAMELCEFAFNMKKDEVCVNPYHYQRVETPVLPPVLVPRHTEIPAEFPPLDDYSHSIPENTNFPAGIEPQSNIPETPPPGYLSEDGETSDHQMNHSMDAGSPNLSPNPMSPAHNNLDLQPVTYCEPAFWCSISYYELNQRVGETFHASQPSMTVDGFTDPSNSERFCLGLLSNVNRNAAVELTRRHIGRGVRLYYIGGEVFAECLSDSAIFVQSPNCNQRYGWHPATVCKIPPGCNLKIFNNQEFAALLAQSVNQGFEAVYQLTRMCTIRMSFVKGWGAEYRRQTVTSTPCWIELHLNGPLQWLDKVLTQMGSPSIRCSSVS
With `Cc1ccc(S(=O)(=O)O[C@H]2CN3CCC2CC3)cc1` the inhibition was 67.3% (active).
`C=C[C@@H]1CN2CC[C@H]1C[C@@H]2[C@H](O)c1ccnc2ccccc12` was tested, and the inhibition was -9.04% (inactive).
With `c1cc2c(cc1CCNC1CCCCCC1)OCO2` the inhibition was -10.4% (inactive).
In the case of `CC[C@@](O)(C(=O)O)c1cc2n(c(=O)c1CO)Cc1cc3ccccc3nc1-2`, the inhibition is reported as -1.51% (inactive).
With `O=C1C[C@@H]2OCC=C3CN4CC[C@]56c7ccccc7N1[C@H]5[C@H]2[C@H]3C[C@H]46` (tested in a mixture with another compound) the inhibition was -5.82% (inactive).
